Inhibition data for nine compounds are collected here from ChEMBL document CHEMBL4296182, “CO-ADD screening of NIH NCI Diversity Set V”.

For part of these data: Entries with a potency or affinity are not part of this list.

The test system of one test is Staphylococcus aureus. Put plainly: Antibacterial activity against Staphylococcus aureus MRSA ATCC 43300 (CO-ADD:GP_020); MIC in CAMBH media using NBS plates, by Resazurin F(560/590). Type of test: functional. The conditions noted are these: Concentration 20 uM, ASSAY_TEST Inhibition of Bacterial Growth, detection method Resazurin, Fluorescence (ex560/em590), MEDIA CAMHB, plate type 384well, CORNING #3640, time 18 hr.

A further test relates to Acinetobacter baumannii. Description: Antibacterial activity against Acinetobacter baumannii ATCC 19606 (CO-ADD:GN_034); MIC in CAMBH media using NBS plates, by Resazurin F(560/590). Type of test: functional. Particulars: Concentration 20 uM, ASSAY_TEST Inhibition of Bacterial Growth, detection method Resazurin, Fluorescence (ex560/em590), MEDIA CAMHB, plate type 384well, CORNING #3640, time 18 hr.

A further test deals with Escherichia coli. Put plainly: Antibacterial activity against Escherichia coli ATCC 25922 (CO-ADD:GN_001); MIC in CAMBH media using NBS plates, by Resazurin F(560/590). Particulars: Concentration 20 uM, ASSAY_TEST Inhibition of Bacterial Growth, detection method Resazurin, Fluorescence (ex560/em590), MEDIA CAMHB, plate type 384well, CORNING #3640, time 18 hr. Type of test: functional.

In a further test the test system is Klebsiella pneumoniae. The conditions noted are these: Concentration 20 uM; ASSAY_TEST Inhibition of Bacterial Growth; detection method Absorption (OD600); MEDIA CAMHB; plate type 384well; NBS; CORNING #3640; time 18 hr.
The next test has as its system Candida albicans. Particulars: 20 µM.
The next test relates to Cryptococcus neoformans. The conditions noted are these: Concentration 20 uM; ASSAY_TEST Inhibition of Fungal Growth; detection method Resazurin; Absorption (OD600-OD570); plate type 384well; NBS; CORNING #3640.

As for `C=CCCC1(C2=CCCCC2)C(=O)NC(=O)NC1=O`, the Inhibition was 0.11% in the test on Staphylococcus aureus; -12.21% in the test on Acinetobacter baumannii; 7.91% in the test with Escherichia coli; 12.33% in the test on Klebsiella pneumoniae; 3.67% with Candida albicans; -8.53% in the test with Cryptococcus neoformans.

In the case of `C=CCN1CC[C@]23c4c5ccc(O)c4O[C@H]2C(=O)CC[C@@]3(O)[C@H]1C5` [NALOXONE], the Inhibition in the test with Staphylococcus aureus is 11.42%; with Acinetobacter baumannii, -13%; with Escherichia coli, 1.67%.

Turning to `COc1cc(OC)cc(C2(C#N)CCN(C)CC2)c1`, the Inhibition in the test on Staphylococcus aureus was 3.06%; in the test on Acinetobacter baumannii, 10.25%; with Escherichia coli, -15.21%; in the test with Klebsiella pneumoniae, 17.67%; in the test on Candida albicans it was 8.63%; in the test on Cryptococcus neoformans, 25.01%.

Consider `CC12CCC3C(CCC4Cc5[nH]c6ccccc6c5CC43C)C1CCC2O` (stereo unspecified), for which the Inhibition was -0.19% with Staphylococcus aureus; -0.61% in the test with Acinetobacter baumannii; 16.15% in the test on Escherichia coli; 10.81% in the test on Klebsiella pneumoniae; -1.61% with Candida albicans; -15.22% in the test on Cryptococcus neoformans.

Regarding `CCC1CCC(C)N(N=O)C1` (stereo unspecified), the Inhibition in the test on Staphylococcus aureus was -0.88%; with Acinetobacter baumannii, -14.6%; in the test with Escherichia coli it was 6.08%; in the test with Klebsiella pneumoniae it was 7.29%; with Candida albicans it was -0.7%; in the test with Cryptococcus neoformans, -1.16%.

Regarding `O=c1nc(C(F)(F)C(F)(F)C(F)(F)F)[nH]o1`, the Inhibition with Staphylococcus aureus is 8.37%; with Acinetobacter baumannii it was 8.1%; with Escherichia coli, -1.78%; with Klebsiella pneumoniae, 12.08%; in the test with Candida albicans, 3.43%; with Cryptococcus neoformans it was -2.86%.

Regarding `CC1(C)NC(=S)C(C)(C)N1N=O`, the Inhibition in the test with Staphylococcus aureus is 8.42%; with Acinetobacter baumannii it was -13.11%; with Escherichia coli, 8.85%; with Klebsiella pneumoniae it was 8.33%; in the test with Candida albicans, 5.47%; in the test with Cryptococcus neoformans, -2.68%.

Consider `c1ccc(C2NCCc3[nH]cnc32)cc1` (stereo unspecified), for which the Inhibition is 1.04% with Staphylococcus aureus; -8.45% in the test on Acinetobacter baumannii; -9.57% with Escherichia coli; 10.31% in the test with Klebsiella pneumoniae; 0.7% with Candida albicans; 13.69% in the test with Cryptococcus neoformans.

Turning to `C=C1C/C(=C/C)C(=O)O[C@@H]2CCN3CC=C(COC(=O)[C@]1(C)O)[C@H]23` [SENECIPHYLLINE], the Inhibition with Staphylococcus aureus was 11.97%; with Acinetobacter baumannii it was -14.61%; in the test with Escherichia coli, -0.27%; with Klebsiella pneumoniae, 22.67%; with Candida albicans, -1.29%; with Cryptococcus neoformans it was -12.96%.
